# Results as given in ChEMBL document CHEMBL1961873, “Compounds: GSK PKIS; Assays: Nanosyn kinase panel” (2012).
# How the values were obtained:
# [1] = target: Sphingosine kinase 1 (Homo sapiens) (UniProt Q9NYA1); conditions: at 1 µM;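 also: mean SPHK1 inhibition value reported from the GSK PKIS kinase panel screen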
# [2] = target: T1, Sphingosine kinase 2 (Homo sapiens) (UniProt Q9NRA0); conditions: at 0.1 µM
# T1 sequence (whole entry): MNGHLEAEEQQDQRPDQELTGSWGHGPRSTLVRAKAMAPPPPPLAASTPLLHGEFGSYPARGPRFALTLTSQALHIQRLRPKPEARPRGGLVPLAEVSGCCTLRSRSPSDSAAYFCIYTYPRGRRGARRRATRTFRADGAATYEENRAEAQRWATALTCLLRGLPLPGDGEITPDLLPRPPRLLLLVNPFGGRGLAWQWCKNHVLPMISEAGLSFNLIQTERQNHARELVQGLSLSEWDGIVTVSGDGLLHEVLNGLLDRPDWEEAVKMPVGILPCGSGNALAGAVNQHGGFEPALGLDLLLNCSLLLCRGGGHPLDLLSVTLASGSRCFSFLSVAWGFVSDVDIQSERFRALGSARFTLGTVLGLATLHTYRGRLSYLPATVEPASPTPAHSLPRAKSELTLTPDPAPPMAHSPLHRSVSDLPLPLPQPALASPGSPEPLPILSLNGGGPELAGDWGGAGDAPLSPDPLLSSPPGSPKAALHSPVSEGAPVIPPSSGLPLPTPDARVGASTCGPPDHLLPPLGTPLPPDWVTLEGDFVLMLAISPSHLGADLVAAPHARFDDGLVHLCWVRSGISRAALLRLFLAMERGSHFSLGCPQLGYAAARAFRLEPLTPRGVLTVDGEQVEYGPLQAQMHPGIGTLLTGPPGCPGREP
# [3] = target: T1, Sphingosine kinase 2 (Homo sapiens); conditions: at 1 µM
# [4] = target: Casein kinase II subunit alpha (Homo sapiens) (UniProt P68400); conditions: at 0.1 µM
# Sequence of Casein kinase II subunit alpha (Homo sapiens) (P68400 whole entry, looked up): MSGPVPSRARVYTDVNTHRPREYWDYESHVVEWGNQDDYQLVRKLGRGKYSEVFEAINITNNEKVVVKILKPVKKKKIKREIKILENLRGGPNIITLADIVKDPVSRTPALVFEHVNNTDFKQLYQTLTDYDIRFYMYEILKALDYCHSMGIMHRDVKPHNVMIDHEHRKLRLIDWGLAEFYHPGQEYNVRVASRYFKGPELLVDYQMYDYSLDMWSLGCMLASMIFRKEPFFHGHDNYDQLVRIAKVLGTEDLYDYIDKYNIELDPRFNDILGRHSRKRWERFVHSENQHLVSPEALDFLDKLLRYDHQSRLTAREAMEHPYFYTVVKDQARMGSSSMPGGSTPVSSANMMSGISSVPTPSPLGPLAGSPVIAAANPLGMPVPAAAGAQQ
# [5] = target: Casein kinase II subunit alpha (Homo sapiens) (UniProt P68400); conditions: at 1 µM
# [6] = target: T2, Inhibitor of nuclear factor kappa-B kinase subunit alpha (Homo sapiens) (UniProt O15111); conditions: at 0.1 µM
# T2 sequence (whole entry): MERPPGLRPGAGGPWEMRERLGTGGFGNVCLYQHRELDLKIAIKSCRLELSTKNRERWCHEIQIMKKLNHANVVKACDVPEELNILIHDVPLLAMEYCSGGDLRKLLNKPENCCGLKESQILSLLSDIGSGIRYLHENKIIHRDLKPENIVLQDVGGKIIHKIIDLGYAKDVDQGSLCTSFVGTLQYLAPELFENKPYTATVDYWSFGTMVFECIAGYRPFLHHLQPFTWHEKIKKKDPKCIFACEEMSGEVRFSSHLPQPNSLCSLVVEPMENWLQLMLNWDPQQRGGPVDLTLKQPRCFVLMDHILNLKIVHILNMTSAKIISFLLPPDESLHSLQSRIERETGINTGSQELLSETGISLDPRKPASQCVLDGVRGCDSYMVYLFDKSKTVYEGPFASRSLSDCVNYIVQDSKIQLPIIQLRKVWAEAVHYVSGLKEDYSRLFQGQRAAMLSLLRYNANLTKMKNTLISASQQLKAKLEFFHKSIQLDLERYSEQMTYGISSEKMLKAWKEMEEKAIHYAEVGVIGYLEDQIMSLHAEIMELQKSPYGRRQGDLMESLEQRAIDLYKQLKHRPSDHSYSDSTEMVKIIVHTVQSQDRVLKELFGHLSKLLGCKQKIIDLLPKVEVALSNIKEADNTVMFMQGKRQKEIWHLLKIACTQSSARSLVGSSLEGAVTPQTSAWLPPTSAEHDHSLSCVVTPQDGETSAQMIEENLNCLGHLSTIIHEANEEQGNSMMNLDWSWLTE
# [7] = target: T2, Inhibitor of nuclear factor kappa-B kinase subunit alpha (Homo sapiens); conditions: at 1 µM
# [8] = target: T3, Inhibitor of nuclear factor kappa-B kinase subunit beta (Homo sapiens) (UniProt O14920); conditions: at 0.1 µM
# T3 sequence (whole entry): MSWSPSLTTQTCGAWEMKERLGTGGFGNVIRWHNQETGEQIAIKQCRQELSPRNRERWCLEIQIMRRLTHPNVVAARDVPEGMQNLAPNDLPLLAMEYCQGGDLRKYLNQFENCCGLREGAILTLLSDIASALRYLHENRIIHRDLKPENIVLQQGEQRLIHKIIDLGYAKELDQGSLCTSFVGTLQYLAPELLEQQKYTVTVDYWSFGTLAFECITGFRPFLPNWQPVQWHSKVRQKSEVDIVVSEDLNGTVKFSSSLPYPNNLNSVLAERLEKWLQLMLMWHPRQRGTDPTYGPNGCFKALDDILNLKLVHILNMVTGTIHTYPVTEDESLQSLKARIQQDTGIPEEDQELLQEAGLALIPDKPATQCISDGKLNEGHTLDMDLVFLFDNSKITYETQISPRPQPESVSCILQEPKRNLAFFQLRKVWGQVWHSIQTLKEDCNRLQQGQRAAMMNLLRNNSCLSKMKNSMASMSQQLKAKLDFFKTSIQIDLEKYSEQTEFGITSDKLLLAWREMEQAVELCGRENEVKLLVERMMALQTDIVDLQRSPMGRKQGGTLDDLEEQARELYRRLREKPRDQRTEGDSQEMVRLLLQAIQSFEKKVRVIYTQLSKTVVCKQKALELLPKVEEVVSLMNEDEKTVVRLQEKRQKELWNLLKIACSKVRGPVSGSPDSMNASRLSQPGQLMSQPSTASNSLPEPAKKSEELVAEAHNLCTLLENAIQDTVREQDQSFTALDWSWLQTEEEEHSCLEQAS
# [9] = target: T3, Inhibitor of nuclear factor kappa-B kinase subunit beta (Homo sapiens); conditions: at 1 µM
# [10] = target: T4, Inhibitor of nuclear factor kappa-B kinase subunit epsilon (Homo sapiens) (UniProt Q14164); conditions: at 0.1 µM
# T4 sequence (whole entry): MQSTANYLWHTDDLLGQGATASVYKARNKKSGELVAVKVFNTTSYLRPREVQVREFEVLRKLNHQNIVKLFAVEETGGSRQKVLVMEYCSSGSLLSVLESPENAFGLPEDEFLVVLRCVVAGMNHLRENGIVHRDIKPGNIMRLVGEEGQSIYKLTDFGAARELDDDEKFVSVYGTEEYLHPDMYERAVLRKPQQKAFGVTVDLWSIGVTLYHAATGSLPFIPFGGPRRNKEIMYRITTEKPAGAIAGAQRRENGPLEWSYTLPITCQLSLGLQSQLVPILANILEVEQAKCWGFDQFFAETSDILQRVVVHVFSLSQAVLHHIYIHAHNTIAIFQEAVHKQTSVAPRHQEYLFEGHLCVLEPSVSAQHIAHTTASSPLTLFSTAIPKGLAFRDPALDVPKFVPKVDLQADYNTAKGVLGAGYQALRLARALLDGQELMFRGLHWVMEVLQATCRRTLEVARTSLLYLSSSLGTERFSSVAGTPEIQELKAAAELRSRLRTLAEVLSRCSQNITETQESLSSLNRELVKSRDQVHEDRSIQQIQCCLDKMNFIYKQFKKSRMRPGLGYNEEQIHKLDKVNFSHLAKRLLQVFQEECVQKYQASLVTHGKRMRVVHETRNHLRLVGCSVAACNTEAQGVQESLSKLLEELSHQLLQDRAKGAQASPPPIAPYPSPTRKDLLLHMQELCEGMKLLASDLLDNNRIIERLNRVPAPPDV
# [11] = target: T4, Inhibitor of nuclear factor kappa-B kinase subunit epsilon (Homo sapiens); conditions: at 1 µM
# [12] = target: T5, Serine/threonine-protein kinase Nek1 (Homo sapiens) (UniProt Q96PY6); conditions: at 0.1 µM
# T5 sequence (whole entry): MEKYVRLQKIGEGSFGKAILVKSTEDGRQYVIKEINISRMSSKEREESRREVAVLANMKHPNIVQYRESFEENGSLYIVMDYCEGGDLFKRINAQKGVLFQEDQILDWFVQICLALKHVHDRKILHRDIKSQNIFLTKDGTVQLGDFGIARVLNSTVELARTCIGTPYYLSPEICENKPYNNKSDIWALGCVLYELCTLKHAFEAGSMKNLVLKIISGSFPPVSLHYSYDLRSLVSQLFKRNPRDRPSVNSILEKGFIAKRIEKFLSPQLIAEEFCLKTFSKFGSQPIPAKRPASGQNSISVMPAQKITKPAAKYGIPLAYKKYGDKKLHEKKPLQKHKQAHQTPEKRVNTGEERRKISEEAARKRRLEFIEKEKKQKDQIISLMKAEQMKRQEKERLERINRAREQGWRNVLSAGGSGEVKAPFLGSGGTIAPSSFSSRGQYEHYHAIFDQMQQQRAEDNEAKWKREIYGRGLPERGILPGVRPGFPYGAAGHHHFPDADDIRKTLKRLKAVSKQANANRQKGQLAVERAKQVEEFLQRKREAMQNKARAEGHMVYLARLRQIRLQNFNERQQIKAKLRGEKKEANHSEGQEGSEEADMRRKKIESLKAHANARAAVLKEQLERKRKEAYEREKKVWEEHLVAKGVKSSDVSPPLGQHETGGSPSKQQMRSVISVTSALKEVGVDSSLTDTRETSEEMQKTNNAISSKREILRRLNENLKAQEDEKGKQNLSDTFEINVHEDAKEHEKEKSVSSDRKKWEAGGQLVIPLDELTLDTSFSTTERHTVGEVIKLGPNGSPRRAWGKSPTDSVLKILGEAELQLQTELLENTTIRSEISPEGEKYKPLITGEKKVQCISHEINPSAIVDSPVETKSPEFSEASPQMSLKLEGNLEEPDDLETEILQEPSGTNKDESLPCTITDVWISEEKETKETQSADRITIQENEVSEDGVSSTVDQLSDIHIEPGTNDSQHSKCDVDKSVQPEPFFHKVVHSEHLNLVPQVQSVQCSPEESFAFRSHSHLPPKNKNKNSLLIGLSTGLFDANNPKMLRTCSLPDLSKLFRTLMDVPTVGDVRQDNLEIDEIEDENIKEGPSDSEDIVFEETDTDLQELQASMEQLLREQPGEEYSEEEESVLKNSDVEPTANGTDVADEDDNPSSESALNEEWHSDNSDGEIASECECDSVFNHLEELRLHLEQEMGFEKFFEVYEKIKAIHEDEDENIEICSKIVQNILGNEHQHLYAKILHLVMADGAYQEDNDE
# [13] = target: T5, Serine/threonine-protein kinase Nek1 (Homo sapiens); conditions: at 1 µM
# [14] = target: T6, Serine/threonine-protein kinase Nek2 (Homo sapiens) (UniProt P51955); conditions: at 0.1 µM
# T6 sequence (whole entry): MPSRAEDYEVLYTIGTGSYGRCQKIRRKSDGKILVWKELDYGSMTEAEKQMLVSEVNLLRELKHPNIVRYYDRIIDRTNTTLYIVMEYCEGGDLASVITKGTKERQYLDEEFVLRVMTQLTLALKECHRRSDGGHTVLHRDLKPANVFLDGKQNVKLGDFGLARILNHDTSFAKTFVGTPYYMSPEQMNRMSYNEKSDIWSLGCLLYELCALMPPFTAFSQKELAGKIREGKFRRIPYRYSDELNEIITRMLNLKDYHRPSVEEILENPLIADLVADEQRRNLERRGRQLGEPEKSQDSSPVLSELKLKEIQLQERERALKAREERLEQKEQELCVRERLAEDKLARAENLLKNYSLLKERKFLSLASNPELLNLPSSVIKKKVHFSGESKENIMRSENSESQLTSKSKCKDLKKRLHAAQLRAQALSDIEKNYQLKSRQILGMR
# [15] = target: T6, Serine/threonine-protein kinase Nek2 (Homo sapiens); conditions: at 1 µM
# [16] = target: Serine/threonine-protein kinase Nek6 (Homo sapiens) (UniProt Q9HC98); conditions: at 0.1 µM
# Sequence of Serine/threonine-protein kinase Nek6 (Homo sapiens) (Q9HC98 whole entry): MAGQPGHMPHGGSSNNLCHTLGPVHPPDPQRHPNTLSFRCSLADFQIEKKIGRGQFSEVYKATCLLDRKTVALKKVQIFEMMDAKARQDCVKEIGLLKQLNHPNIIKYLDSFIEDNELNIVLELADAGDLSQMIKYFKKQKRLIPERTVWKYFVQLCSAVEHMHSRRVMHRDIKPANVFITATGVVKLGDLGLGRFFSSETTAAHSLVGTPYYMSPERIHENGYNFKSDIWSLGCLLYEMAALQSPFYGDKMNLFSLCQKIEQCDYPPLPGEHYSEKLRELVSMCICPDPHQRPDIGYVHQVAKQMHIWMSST
# [17] = target: Serine/threonine-protein kinase Nek6 (Homo sapiens) (UniProt Q9HC98); conditions: at 1 µM
# [18] = target: Serine/threonine-protein kinase Nek7 (Homo sapiens) (UniProt Q8TDX7); conditions: at 0.1 µM
# Sequence of Serine/threonine-protein kinase Nek7 (Homo sapiens) (Q8TDX7 whole entry, looked up): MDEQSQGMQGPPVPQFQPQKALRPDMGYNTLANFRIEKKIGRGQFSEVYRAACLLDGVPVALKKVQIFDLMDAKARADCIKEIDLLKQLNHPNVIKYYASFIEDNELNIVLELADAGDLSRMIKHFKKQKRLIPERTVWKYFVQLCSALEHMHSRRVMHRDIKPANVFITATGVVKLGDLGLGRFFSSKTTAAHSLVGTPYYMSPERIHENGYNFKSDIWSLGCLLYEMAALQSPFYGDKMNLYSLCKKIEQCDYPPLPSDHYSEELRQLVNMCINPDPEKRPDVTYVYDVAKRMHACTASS
# [19] = target: Serine/threonine-protein kinase Nek7 (Homo sapiens) (UniProt Q8TDX7); conditions: at 1 µM
# [20] = target: T7, Serine/threonine-protein kinase Nek9 (Homo sapiens) (UniProt Q8TD19); conditions: at 0.1 µM;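 also: reported value is the mean percent inhibition of NEK9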
# T7 sequence (whole entry): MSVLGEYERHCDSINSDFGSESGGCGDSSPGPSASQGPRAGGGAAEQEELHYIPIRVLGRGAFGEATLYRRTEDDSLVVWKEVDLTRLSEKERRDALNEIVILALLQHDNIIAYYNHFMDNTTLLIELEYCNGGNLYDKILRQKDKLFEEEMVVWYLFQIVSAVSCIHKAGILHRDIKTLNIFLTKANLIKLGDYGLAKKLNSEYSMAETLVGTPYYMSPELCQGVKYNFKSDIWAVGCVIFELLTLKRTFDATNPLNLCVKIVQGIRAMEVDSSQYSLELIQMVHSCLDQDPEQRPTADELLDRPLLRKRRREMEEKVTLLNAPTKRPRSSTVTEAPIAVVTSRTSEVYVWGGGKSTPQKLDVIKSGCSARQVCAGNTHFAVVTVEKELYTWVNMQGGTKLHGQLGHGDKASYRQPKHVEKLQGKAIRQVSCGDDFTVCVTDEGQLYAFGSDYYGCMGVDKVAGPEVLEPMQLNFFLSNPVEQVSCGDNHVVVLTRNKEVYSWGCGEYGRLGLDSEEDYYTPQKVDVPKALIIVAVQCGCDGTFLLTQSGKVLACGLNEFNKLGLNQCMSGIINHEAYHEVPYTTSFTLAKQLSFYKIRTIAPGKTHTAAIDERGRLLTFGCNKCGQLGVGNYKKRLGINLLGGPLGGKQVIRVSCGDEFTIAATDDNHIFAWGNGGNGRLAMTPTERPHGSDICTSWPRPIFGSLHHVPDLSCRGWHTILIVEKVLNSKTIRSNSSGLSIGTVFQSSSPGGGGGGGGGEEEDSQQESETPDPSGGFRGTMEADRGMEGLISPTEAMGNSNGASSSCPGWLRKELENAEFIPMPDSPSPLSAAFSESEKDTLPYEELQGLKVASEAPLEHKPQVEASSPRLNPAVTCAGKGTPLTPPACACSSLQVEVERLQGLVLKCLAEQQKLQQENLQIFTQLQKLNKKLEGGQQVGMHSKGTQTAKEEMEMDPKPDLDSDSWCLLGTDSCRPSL
# Sequence of Sphingosine kinase 1 (Homo sapiens) (Q9NYA1 whole entry): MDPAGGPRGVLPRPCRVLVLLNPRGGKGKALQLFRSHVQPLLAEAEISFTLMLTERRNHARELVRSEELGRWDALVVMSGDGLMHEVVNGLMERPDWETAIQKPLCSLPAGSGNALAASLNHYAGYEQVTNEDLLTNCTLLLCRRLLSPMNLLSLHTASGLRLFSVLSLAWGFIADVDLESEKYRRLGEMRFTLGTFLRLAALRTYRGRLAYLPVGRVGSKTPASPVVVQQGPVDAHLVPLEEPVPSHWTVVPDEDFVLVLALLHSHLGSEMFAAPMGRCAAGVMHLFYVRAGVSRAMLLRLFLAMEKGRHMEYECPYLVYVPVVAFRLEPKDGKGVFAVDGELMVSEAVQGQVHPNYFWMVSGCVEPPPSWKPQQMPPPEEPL
smiles,measurement,setting,value
Cc1ccc(C(=O)NC2CCCCC2)cc1-c1ccc(C(=O)NCC2CC2)cc1,inhibition,[1],-0.86%
same,inhibition,[2],-0.91%
same,inhibition,[3],-1.61%
same,inhibition,[4],0.66%
same,inhibition,[5],-5.06%
same,inhibition,[6],-3.35%
same,inhibition,[7],-8.02%
same,inhibition,[8],3.29%
same,inhibition,[9],-2.31%
same,inhibition,[10],1.75%
same,inhibition,[11],0.57%
same,inhibition,[12],1.91%
same,inhibition,[13],1.48%
same,inhibition,[14],3.04%
same,inhibition,[15],3.36%
same,inhibition,[16],3.51%
same,inhibition,[17],-2.96%
same,inhibition,[18],4.39%
same,inhibition,[19],3.76%
same,inhibition,[20],-0.48%
